Activity calls are given as the source filed them. Calls come from the whole dose curve; as a rule, active = well fitted curve in the direction sought with a large enough effect in the repeat runs; inconclusive = weak or mixed curves; inactive = flat fitted curve, though single readings scatter.
test: qHTS assay to test for compound auto fluorescence at 460 nm (blue) in HepG2 cells (AID 720687); details: autofluorescence 405/460 nm, 1 h; series mostly up to 91.3 µM; fluorescence, % of fluorescent control: at the top concentration
Source text: U.S. Tox21 Program National Center for Advancing Translational Sciences [NCATS] NIH Chemical Genomics Center [NCGC] U.S. Environmental Protection Agency [EPA] National Institutes of Environmental Health Sciences [NIEHS] National Toxicology Program [NTP] U.S. Food and Drug Administration [FDA] Tox21 Assay Overview: Compound auto fluorescence often interferes with screening of the compound library against various biological targets and signaling pathways. Some of these compounds may have fluorophoric properties. Such properties may interfere with the assay outputs resulting in false positives and/or negatives. To decrease such complications and ensure the compound activities are relevant in terms of biological response, the Tox21 10K compound library was screened for auto fluorescence. From the fluorophores used as reporter signals in our screening assays, the auto fluorescence equivalencies of compounds against three fluorophores have been evaluated: Triamterene, Fluorescein and Rose Bengal sodium for blue, green and red fluorescence, respectively. The fluorescence intensities were measured using Excitation/Emission wavelengths at 405/460nm, 485/535nm and 540/590nm for blue, green and red labels, respectively. This assay includes the blue fluorescence data.
Tox21 Assay Protocol Summary: 2,000 HepG2 cells in 5 uL of culture medium (MEM containing 10% FBS) per well were dispensed into black wall/clear bottom 1536-well plates using a Multidrop Combi Dispenser (ThermoFisher Scientific, Waltham, MA). The assay plates were incubated overnight at 37 C to allow cell attachment to the well bottom, followed by the transfer of 23 nL compound or DMSO vehicle by a pintool work station (Kalypsys , San Diego, CA). After the assay plates were incubated for 1 hr at 37 C and 5% CO2, fluorescence intensities in the assay plates were measured by an Envision (PerkinElmer, Shelton, CT) plate reader using three labels for measuring blue, green and red fluorescence at […] 460, 535 and 590 nm respectively.
% is set by controls: 0 for no effect and ±100 for the full control effect.

Row | Structure (SMILES) | fluorescence, % of fluorescent control
1 | Brc1c(Br)c(Br)c(Br)c(Br)c1Br | 0.182% [at 3.72 µM] (inactive)
2 | COP(=O)(OC)O/C(C)=C/C(=O)N(C)C | -0.098% (inactive)
3 | Oc1ccc2c3c1O[C@H]1[C@@H](O)C=C[C@H]4[C@@H](C2)NCC[C@@]341 | 0.0365% [at 95.7 µM] (inactive)
4 | CC[C@H](O)C(C[C@H](C)N(C)C)(c1ccccc1)c1ccccc1 | 0.0045% [at 95.7 µM] (inactive)
5 | CC[C@H](N)c1ccccc1 | 0.0432% (inactive)
6 | O=c1[nH]c2ccccc2o1 | 0.229% (inactive)
7 | COC1=CC(=O)O[C@@H](/C=C/c2ccccc2)C1 | -0.064% [at 95.7 µM] (inactive)
8 | ClCCCCl | -0.009% [at 95.7 µM] (inactive)
9 | Clc1nc(Cl)nc(Nc2ccccc2Cl)n1 | 0.122% (inactive)
10 | CN(C)C(=O)Oc1cc(OC(=O)N(C)C)cc(C(O)CNC(C)(C)C)c1 (stereo not given) | 0.0969% [at 18.6 µM] (inactive)
11 | CC(C)c1ccc(O)cc1 | -0.115% (inactive)
12 | N#CN=C1SCCN1Cc1ccc(Cl)nc1 | -0.0864% (inactive)
13 | CCCCCCCCBr | -0.0104% (inactive)
14 | Clc1cc2c(cc1Cl)Oc1cc(Cl)c(Cl)cc1O2 | -0.0066% [at 0.37 µM] (inactive)
15 | COc1cc(CC(C)N)cc(OC)c1OC (stereo not given) | -0.0024% [at 95.7 µM] (inactive)
16 | CC(C)[N+](C)(CCC(C(N)=O)(c1ccccc1)c1ccccc1)C(C)C | -0.0322% [at 18.6 µM] (inactive)
17 | C[C@@H](N)[C@@H](O)c1ccccc1 | -0.0421% [at 18.6 µM] (inactive)
18 | CN=CNc1ccc(C)cc1C | -0.158% (inactive)
19 | CN(C)C1CCCCC1 | 0.0186% (inactive)
20 | CN(CCO)CCO | 0.0369% [at 95.7 µM] (inactive)

Row | Structure (SMILES) | fluorescence, % of fluorescent control
21 | C=CCc1cc(OC)c2c(c1)OCO2 | -0.0332% [at 95.7 µM] (inactive)
22 | C=CCCC#N | -0.012% (inactive)
23 | Cc1ccc(S(=O)(=O)N[C@@H](CCCCN)C(=O)CCl)cc1 | 2.48% [at 46 µM] (inactive)
24 | CS(=O)(=O)c1ccc(C(=O)C2C(=O)CCCC2=O)c(Cl)c1COCC(F)(F)F | 0.0001% (inactive)
25 | O=[N+]([O-])c1cccc(CCl)c1 | -0.0842% [at 95.7 µM] (inactive)
26 | CCOC1Oc2ccc(OS(C)(=O)=O)cc2C1(C)C (stereo not given) | 0.0483% (inactive)
27 | NC(=O)OCCCc1ccccc1 | 0.207% [at 46 µM] (inactive)
28 | C=C(C)[C@H]1CN[C@H](C(=O)O)[C@H]1CC(=O)O | 0.029% [at 46 µM] (inactive)
29 | CCOC(=O)COc1ccc(Cl)cc1Cl | 0.183% (inactive)
30 | CC(C)N(Cc1ccccc1)C(=O)C(C)(C)C | 0.182% (inactive)
31 | Cl/C=C/CCl | -0.0972% (inactive)
32 | CCN[C@@H](C)Cc1cccc(C(F)(F)F)c1 | -0.0942% (inactive)
33 | O=C(Cl)OCc1ccccc1 | -0.0035% (inactive)
34 | CC(Cc1ccccc1)NCCn1cnc2c1c(=O)n(C)c(=O)n2C (stereo not given) | -0.199% (inactive)
35 | O=C(O)C(Br)(Br)Br | -0.0468% (inactive)
36 | C=CC=O | 0.0439% [at 95.7 µM] (inactive)
37 | CC[C@@H](CO)NC(=O)[C@@H]1C=C2c3cccc4c3c(cn4C)C[C@H]2N(C)C1 | 0.82% [at 46 µM] (inactive)
38 | O=C1CCCCC1Cl (stereo not given) | 0.763% [at 95.7 µM] (inactive)
39 | CCOC(=O)C(SP(=S)(OC)OC)c1ccccc1 (stereo not given) | -0.258% (inactive)
40 | COc1ccc2c(C(=O)c3ccc(Cl)cc3)c(C)n(CC(=O)O)c2c1 | 0.0326% [at 46 µM] (inactive)
